# In PubChem BioAssay (NCI):
# “And” between values parts separate entries of the source, which are not always exact repeats. Equal entries are not always repeated. The panel holds about 83,000 compounds, 20% with a hit somewhere; the sample as a whole holds those more often.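 Step 1: grow cells in 96-well plates. Step 2: add test compound at a single concentration. Step 3: incubate 48 h. Step 4: record percent growth.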 The source made the active and inactive calls. How the source made its calls: active means growth percent below 10; inactive means the rest.
# Tested on: HL-60(TB) leukemia
# Test: NCI-60 one-dose screen, 48 h (100 = growth as untreated, 0 = no growth, -100 = all killed)
# Conditions: 10 µM unless noted
row,Structure (SMILES),growth
1,O=C(O)c1ccc2c(c1)CCC2,68.3% (inactive)
2,CC(C)(C)n1cc(-c2ccnc(NCCNS(=O)(=O)c3ccc(C(F)(F)F)cc3)c2)c(-c2cccc(O)c2)n1,29.3% (inactive)
3,COc1cc(NCCCCN=C(N)N)c2ncccc2c1,103% (inactive)
4,C=CCN(CCOC(=O)c1ccc([N+](=O)[O-])cc1)CCOC(=O)c1ccc([N+](=O)[O-])cc1,88.1% (inactive)
5,CCOc1cc(CNc2ccc(N3CCOCC3)c(C(=O)O)c2)ccc1OC,106% (inactive)
6,COc1ccc(C2=C(c3cn(C)c4ccccc34)C(=O)OC2)cc1OC,7.26% (active)
7,COc1ccc2sc3cccc(NCCN(C)C)c3c(=O)c2c1,-49.5% (active)
8,CCc1c(C)c2cc3nc(NCc4ccccc4)oc3c(C)c2oc1=O,80.6% (inactive)
9,O=C(N/N=C/c1ccccc1O)c1ccncc1,29.8% (inactive)
10,Cn1c2c(cc(S(=O)(=O)c3ccccc3)c1=O)CCc1c-2cnn1-c1ccccc1Cl,95.3% (inactive)
11,O=[N+]([O-])c1ccc(N/N=C(/C(=N/Nc2ccc([N+](=O)[O-])cc2)c2ccccc2)c2ccccc2)cc1,117% (inactive)
12,CCN(C)CCCOc1ccc(/C(=C(\C)Cc2cccc(OC)c2)c2ccc(OC(C)=O)cc2)cc1,100% (inactive)
13,O=C(Cn1c(C(=O)c2ccccc2)nc2ccccc21)c1ccc(F)cc1,17.4% (inactive)
14,COc1ccc(-c2cn(-c3cc(OC)c(OC)c(OC)c3)c(=O)n2C(C)=O)cc1,32.2% (inactive)
15,O=C(CCCCC(=O)N/N=C\c1ccccc1O)N/N=C\c1ccccc1O,4.44% (active)
16,O=C(/C=C/C=C/c1ccc2c(c1)OCO2)N1CCCCC1,100% (inactive) and 93.4% (inactive)
17,CCCCCCCCC(C)OC(=O)c1nn(C(C)=O)c2ccccc12 (centres undefined),99.5% (inactive)
18,O=C(CN1C(=O)NC2NC(=O)NC21)N/N=C/c1ccccc1[N+](=O)[O-] (centres undefined),99.2% (inactive)
19,O=C1C(Cl)=C(Nc2ccc(Nc3ccccc3)c(NC3=C(Cl)C(=O)c4ccccc4C3=O)c2)C(=O)c2ccccc21,61.6% (inactive)
20,O=C1/C(=C\c2ccc3nccnc3c2)SC(=S)N1CCc1ccc(O)cc1,75.6% (inactive)

row,Structure (SMILES),growth
1,O=c1c2sc3ncccc3c2nnn1-c1ccccc1,106% (inactive)
2,CCOC(=O)C(=O)C(C(=O)OCC)c1ccccc1 (centres undefined),95.6% (inactive)
3,COc1ccccc1CNCCCN1C(=O)c2ccc3c4c(ccc(c24)C1=O)C(=O)N(CCCNCCCCNCCCCN)C3=O,-37.8% (active)
4,CCCCN(CCCC)CC(O)CN(CC)CC (centres undefined),108% (inactive)
5,C=CCCCCOc1cccc(/C=C2\N=C3SCCCN3C2=O)c1,94.9% (inactive)
6,O=C(O)c1cccc(Br)c1,104% (inactive) and 98.8% (inactive)
7,Oc1cccc(Nc2nccc(-c3ccc4ccccc4c3)n2)c1,0.229% (active)
8,Clc1ccc(/C=N\N2CCCCCC2)cc1,99.3% (inactive) and 77.3% (inactive)
9,Cc1nc2cc(NC(=O)CN3CCN(CCN4C(=O)c5cccc6cccc(c56)C4=O)CC3)ccc2s1,63.9% (inactive)
10,Cc1ccc2c(c1)Sc1c(ccc3ccccc13)N2,44.9% (inactive)
11,COc1ccc(-c2cn[nH]c2-c2ccc(OC)c(O)c2)cc1,46.1% (inactive)
12,CNS(=O)(=O)Oc1ccc(-c2ccc3occc3c2)cc1,100% (inactive)
13,CC[C@@H](C[C@H](CCO)c1ccccc1)c1cc2ccccc2o1,92.5% (inactive)
14,CC1(C)[C@@H](OC(=O)CCC(=O)O)CC[C@]2(C)[C@H]3C(=O)C=C4[C@@H]5C[C@@](C)(C(=O)O)CC[C@]5(C)CC[C@@]4(C)[C@]3(C)CC[C@@H]12,84.9% (inactive) and -56.3% (active)
15,O=C1NC(=O)C(CC(=O)n2c(-c3ccccc3)nc3ccccc32)C(=O)N1,106% (inactive)
16,O=C1C=Cc2ncccc2C1=O,57.7% (inactive)
17,O=C(CSc1nc2sc3c(c2c(=O)n1-c1ccccc1)CCCCC3)N/N=C/c1ccc(F)cc1,110% (inactive)
18,CC(=O)[C@@H]1CCC=C2CC[C@]3(C)[C@@H](CC[C@@H]4[C@@]5(C)CCCNC(C)(C)[C@@H]5CC[C@]43C)[C@H]21,-12.3% (active)
19,COC(=O)/C(CCC=C(C)C)=C1\[C@@H](OC(C)=O)C[C@@]2(C)[C@H]1CC(=O)N[C@H]1[C@@]3(C)CCNC(=O)[C@@H](C)[C@@H]3CC[C@@]12C,102% (inactive)
